Assay results taken from the supplement of paper PMC10515830.
Structures can show the parent of a compound that is named as a salt.

Test system: Danio rerio larvae (5 dpf)
Assay: difference in combined optomotor response to red, green and blue moving lines vs DMSO (percentage points); higher = stronger optomotor response than DMSO
Settings: 10 µM; exposure time 6 h
In short: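 Library compounds were tested at 10 µM final in 100 µL egg water on wild-type 5 dpf zebrafish larvae in 96-well plates for 6 h, with 48 larvae per compound. After 3 h, plates at 28.5 ℃ were imaged every 6 s during a 3-h run of moving lines and 100 ms, 400Hz tones. Behaviours were quantified by Z-LaP Tracker and reported as the compound mean less the vehicle control mean, in percentage points.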

Row | Compound | difference
1 | CNCC[C@H](Oc1cccc2ccccc12)c1cccs1 [(S)-Duloxetine (hydrochloride)] | -11.3
2 | NC(=O)Cc1cccc(C(=O)c2ccccc2)c1N [Nepafenac] | -4.77
3 | CN(C)[C@@H]1C(O)=C(C(N)=O)C(=O)[C@@]2(O)C(O)=C3C(=O)c4c(O)cccc4[C@@](C)(O)[C@H]3[C@H](O)[C@@H]12 [Oxytetracycline] | -0.914
4 | Oc1c(Cl)cc(Cl)c(Cl)c1Cc1c(O)c(Cl)cc(Cl)c1Cl [Hexachlorophene] | -15.6
5 | Nc1nc(Cl)nc2c1ncn2[C@H]1C[C@H](O)[C@@H](CO)O1 [Cladribine] | 8.45
6 | Cc1cc(C2CCCCC2)n(O)c(=O)c1 [Ciclopirox] | 8.2
7 | O=C(O)c1cc(/N=N/c2ccc(S(=O)(=O)Nc3ccccn3)cc2)ccc1O [Sulfasalazine] | 4.25
8 | CC(C)(C)c1nc(-c2cccc(NS(=O)(=O)c3c(F)cccc3F)c2F)c(-c2ccnc(N)n2)s1 [Dabrafenib] | -1.51
9 | CN(C/C=C/C#CC(C)(C)C)Cc1cccc2ccccc12 [Terbinafine (hydrochloride)] | -4.42
10 | NNC(=O)c1ccncc1 [Isoniazid] | 6.66
